{"source": "PubChem BioAssay", "key": {"[1]": {"molecular_target": "Nuclear receptor coactivator 3 (Homo sapiens) (UniProt Q9Y6Q9)", "sequence (Q9Y6Q9 whole entry, looked up, the tested form may be a part)": "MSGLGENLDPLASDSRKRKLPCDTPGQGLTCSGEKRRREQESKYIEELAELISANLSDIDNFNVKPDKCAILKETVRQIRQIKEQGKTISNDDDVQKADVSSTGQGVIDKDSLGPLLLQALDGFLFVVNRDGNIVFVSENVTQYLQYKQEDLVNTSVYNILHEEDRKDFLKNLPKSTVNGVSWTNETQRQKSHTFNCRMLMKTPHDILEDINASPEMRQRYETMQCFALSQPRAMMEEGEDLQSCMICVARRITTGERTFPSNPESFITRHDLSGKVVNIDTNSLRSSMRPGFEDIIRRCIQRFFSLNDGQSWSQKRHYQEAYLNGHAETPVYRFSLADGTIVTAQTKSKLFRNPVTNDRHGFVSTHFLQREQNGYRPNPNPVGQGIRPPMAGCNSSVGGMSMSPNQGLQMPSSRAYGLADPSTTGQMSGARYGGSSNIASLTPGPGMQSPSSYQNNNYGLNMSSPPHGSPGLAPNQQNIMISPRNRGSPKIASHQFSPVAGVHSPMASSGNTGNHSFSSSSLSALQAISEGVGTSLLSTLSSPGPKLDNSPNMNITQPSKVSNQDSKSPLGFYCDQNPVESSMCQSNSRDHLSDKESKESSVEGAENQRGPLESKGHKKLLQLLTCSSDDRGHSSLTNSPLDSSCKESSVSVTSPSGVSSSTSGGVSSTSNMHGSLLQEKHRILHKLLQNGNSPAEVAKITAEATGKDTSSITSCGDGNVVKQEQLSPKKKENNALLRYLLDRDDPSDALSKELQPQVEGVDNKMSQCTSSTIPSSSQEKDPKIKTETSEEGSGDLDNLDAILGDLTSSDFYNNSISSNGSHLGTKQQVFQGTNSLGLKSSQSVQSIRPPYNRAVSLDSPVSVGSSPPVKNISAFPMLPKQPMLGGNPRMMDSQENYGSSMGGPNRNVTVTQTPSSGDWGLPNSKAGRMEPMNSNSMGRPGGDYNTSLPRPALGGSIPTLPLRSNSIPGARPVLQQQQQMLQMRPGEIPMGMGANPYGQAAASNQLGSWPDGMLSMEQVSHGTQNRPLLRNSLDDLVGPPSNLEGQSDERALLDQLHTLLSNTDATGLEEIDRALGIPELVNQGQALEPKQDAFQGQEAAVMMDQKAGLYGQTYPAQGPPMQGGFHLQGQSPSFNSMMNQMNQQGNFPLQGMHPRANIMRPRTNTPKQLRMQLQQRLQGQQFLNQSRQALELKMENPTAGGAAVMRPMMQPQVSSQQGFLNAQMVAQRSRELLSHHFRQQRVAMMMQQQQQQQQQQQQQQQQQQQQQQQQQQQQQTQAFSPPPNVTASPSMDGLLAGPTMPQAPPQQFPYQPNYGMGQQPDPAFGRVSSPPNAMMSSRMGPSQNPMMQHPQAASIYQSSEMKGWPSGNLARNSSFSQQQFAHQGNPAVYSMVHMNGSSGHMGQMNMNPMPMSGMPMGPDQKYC", "experiment": "NCOA3 GAL4-fusion reporter inhibition – cell-based, luminescence, quadruplicate, confirmation (AID 588792;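 active means mean inhibition over 43.08%, the solvent-only control mean plus 3 SD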;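 further: 0% = DMSO treated cells and 100% = gossypol at 36 µM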)", "settings": "HEK293 GAL4-SRC3 luciferase reporter, at 3.6 µM, active compounds read high"}, "[2]": {"tested_on": "transactivating tegument protein VP16 (Human herpesvirus 1), Gal4-VP16 luciferase reporter", "experiment": "repression of VP16-driven luciferase reporter – cell-based, luminescence, high throughput, counter-screen for SRC3 inhibitor project (AID 588794; in the data active means inhibition above about 30%)", "settings": "mammalian cells, at 3.6 µM, active compounds read high"}, "[3]": {"molecular_target": "Nuclear receptor coactivator 1 (Homo sapiens) (UniProt Q15788)", "sequence (Q15788 whole entry, looked up, the tested form may be a part)": "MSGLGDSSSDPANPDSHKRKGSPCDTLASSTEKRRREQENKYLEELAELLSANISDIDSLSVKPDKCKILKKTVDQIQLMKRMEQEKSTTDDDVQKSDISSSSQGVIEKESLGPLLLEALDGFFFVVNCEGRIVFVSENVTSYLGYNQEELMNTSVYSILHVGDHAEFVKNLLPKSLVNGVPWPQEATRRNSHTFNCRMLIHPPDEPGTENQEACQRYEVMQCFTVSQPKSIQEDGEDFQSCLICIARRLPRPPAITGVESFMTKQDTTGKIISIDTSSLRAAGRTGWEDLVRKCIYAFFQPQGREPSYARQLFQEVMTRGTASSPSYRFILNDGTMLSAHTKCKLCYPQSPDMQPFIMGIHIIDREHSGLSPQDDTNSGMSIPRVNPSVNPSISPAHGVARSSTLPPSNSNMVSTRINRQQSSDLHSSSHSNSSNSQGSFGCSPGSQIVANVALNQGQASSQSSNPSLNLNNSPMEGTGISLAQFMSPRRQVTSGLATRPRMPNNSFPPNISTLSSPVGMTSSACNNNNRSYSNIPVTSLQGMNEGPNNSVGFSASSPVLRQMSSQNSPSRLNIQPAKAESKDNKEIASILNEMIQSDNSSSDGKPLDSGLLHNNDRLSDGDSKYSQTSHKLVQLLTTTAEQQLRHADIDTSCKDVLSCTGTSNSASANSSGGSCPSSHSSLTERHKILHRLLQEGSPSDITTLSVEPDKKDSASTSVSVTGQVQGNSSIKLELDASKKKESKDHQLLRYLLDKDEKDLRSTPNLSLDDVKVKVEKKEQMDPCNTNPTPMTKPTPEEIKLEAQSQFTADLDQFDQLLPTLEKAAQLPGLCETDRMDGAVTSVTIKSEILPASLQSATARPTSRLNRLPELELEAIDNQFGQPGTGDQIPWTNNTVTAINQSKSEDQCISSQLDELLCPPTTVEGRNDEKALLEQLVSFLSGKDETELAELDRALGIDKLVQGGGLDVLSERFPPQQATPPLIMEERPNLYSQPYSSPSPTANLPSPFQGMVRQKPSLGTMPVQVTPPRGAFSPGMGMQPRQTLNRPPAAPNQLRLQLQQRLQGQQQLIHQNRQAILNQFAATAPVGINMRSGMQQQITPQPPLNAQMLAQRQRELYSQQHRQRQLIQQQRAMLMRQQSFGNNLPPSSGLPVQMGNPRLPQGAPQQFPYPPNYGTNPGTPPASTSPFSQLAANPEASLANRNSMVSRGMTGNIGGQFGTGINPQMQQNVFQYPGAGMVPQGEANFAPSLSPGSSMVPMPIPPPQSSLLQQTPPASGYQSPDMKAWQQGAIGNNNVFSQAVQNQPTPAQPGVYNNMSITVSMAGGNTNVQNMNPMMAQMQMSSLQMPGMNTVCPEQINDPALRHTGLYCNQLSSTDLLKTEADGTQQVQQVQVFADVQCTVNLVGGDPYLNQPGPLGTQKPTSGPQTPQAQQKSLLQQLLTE", "experiment": "NCOA1 GAL4-fusion reporter inhibition – cell-based, luminescence, quadruplicate, confirmation (AID 588820;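 active means mean inhibition above 46.68%, the untreated control wells mean plus 3 SD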;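 further: 0% = DMSO wells and 100% = gossypol 36 µM treated wells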)", "settings": "HEK293 GAL4-SRC1 luciferase reporter, at 3.6 µM, active compounds read high"}, "[4]": {"experiment": "repression of VP16-driven luciferase reporter – cell-based, luminescence, high throughput, counter-screen for SRC1 inhibitor project (AID 588824)", "settings": "cell-based VP16 transactivation luciferase luminescence; at 3.6 µM; active compounds read high"}}, "note": "A number with no mark means an inactive call. Activity calls are given as the source filed them. Unless noted, no stated cut-off is given here; in the data, active means inhibition above about 25%; inactive means the rest."}
{"smiles": "N#CC(c1ccc(Cl)cc1)c1ccc2c(C(F)(F)F)cc(C(F)(F)F)nc2n1", "note": "(stereo unspecified)", "values": [{"measurement": "inhibition", "setting": "[1]", "value": "62% (active)"}, {"measurement": "inhibition", "setting": "[2]", "value": "85.7% (active)"}, {"measurement": "inhibition", "setting": "[3]", "value": 32, "unit": "%"}, {"measurement": "inhibition", "setting": "[4]", "value": "83.3% (active)"}]}
{"smiles": "O=C(CNS(=O)(=O)Cc1ccccc1)NNc1ccccc1", "values": [{"measurement": "inhibition", "setting": "[1]", "value": 3.12, "unit": "%"}, {"measurement": "inhibition", "setting": "[2]", "value": 12.1, "unit": "%"}, {"measurement": "inhibition", "setting": "[3]", "value": 12.8, "unit": "%"}, {"measurement": "inhibition", "setting": "[4]", "value": 16.3, "unit": "%"}]}
{"smiles": "Oc1ccc(Nc2nc(N3CCCC3)c3ccccc3n2)cc1", "values": [{"measurement": "inhibition", "setting": "[1]", "value": 25.6, "unit": "%"}, {"measurement": "inhibition", "setting": "[2]", "value": "42.7% (active)"}, {"measurement": "inhibition", "setting": "[3]", "value": 34, "unit": "%"}, {"measurement": "inhibition", "setting": "[4]", "value": "40.2% (active)"}]}
{"smiles": "O=C(NCc1ccco1)c1ccc2c(c1)N(Cc1ccccc1)CCS2", "values": [{"measurement": "inhibition", "setting": "[1]", "value": 4.13, "unit": "%"}, {"measurement": "inhibition", "setting": "[2]", "value": 6.64, "unit": "%"}, {"measurement": "inhibition", "setting": "[3]", "value": 3.44, "unit": "%"}, {"measurement": "inhibition", "setting": "[4]", "value": 1.86, "unit": "%"}]}
{"smiles": "CCOC(=O)N=Nc1c2ccccc2c2nc3no[nH]c3nc12", "values": [{"measurement": "inhibition", "setting": "[1]", "value": "95.7% (active)"}, {"measurement": "inhibition", "setting": "[2]", "value": "93.1% (active)"}, {"measurement": "inhibition", "setting": "[3]", "value": "88.3% (active)"}, {"measurement": "inhibition", "setting": "[4]", "value": "92.4% (active)"}]}
{"smiles": "CCn1nc(C)c(CNC(=O)c2cc(COc3ccc(F)cc3Cl)on2)c1C", "values": [{"measurement": "inhibition", "setting": "[1]", "value": 12.7, "unit": "%"}, {"measurement": "inhibition", "setting": "[2]", "value": 28.5, "unit": "%"}, {"measurement": "inhibition", "setting": "[3]", "value": 8.35, "unit": "%"}, {"measurement": "inhibition", "setting": "[4]", "value": 20, "unit": "%"}]}
{"smiles": "CC1Sc2ccc(Cl)cc2-c2nc(N)ncc21", "note": "(stereo unspecified)", "values": [{"measurement": "inhibition", "setting": "[1]", "value": "43.9% (active)"}, {"measurement": "inhibition", "setting": "[2]", "value": "32.3% (active)"}, {"measurement": "inhibition", "setting": "[3]", "value": "48.2% (active)"}, {"measurement": "inhibition", "setting": "[4]", "value": "39.7% (active)"}]}
{"smiles": "O=C1C(F)=CC(COC(c2ccccc2)(c2ccccc2)c2ccccc2)OC1n1cc(F)c(=O)[nH]c1=O", "note": "(stereo unspecified)", "values": [{"measurement": "inhibition", "setting": "[1]", "value": "66% (active)"}, {"measurement": "inhibition", "setting": "[2]", "value": "60.3% (active)"}, {"measurement": "inhibition", "setting": "[3]", "value": -11.1, "unit": "%"}, {"measurement": "inhibition", "setting": "[4]", "value": "62.1% (active)"}]}
{"smiles": "COc1ccc(-n2ncc3c(N4CCCCC4)ncnc32)cc1", "values": [{"measurement": "inhibition", "setting": "[1]", "value": "51.2% (active)"}, {"measurement": "inhibition", "setting": "[2]", "value": "41.7% (active)"}, {"measurement": "inhibition", "setting": "[3]", "value": -11.5, "unit": "%"}, {"measurement": "inhibition", "setting": "[4]", "value": 23.9, "unit": "%"}]}
